This is one part of a sample in which the strongest signals are shown more often than they occur.
What was measured:
Assay in all cases: glycan array binding signal (z-score within array); higher = stronger binding
Conditions in all cases: glycan notation: IUPAC condensed, linker removed
[1] = biological target: Fuc(a1-2)Gal(b1-3)GalNAc(b1-3)Gal(a1-4)Gal(b1-4)Glc
How it was run: (§1)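 Arrays were curated from the Consortium for Functional Glycomics database, 3228 in total, and kept only where the protein sequence was available. Binding is expressed as a within-array Z-score. This score was averaged across arrays of the same protein sequence at different concentrations or buffers and across linkers, and negative values can be read as non-binding.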

[2] = biological target: Fuc(a1-2)Gal(b1-3)GlcNAc(b1-3)[Neu5Ac(a2-6)Gal(b1-4)GlcNAc(b1-6)]Gal(b1-4)Glc
How it was run: as §1

[3] = biological target: Fuc(a1-2)Gal(b1-3)GlcNAc6S
How it was run: as §1

[4] = biological target: Fuc(a1-2)Gal(b1-3)[Fuc(a1-4)]GlcNAc(b1-2)Man(a1-3)[Fuc(a1-2)Gal(b1-3)[Fuc(a1-4)]GlcNAc(b1-2)Man(a1-6)]Man(b1-4)GlcNAc(b1-4)[Fuc(a1-6)]GlcNAc(b1-4)[Fuc(a1-6)]GlcNAc
How it was run: as §1

Fuc(a1-2)Gal(b1-4)GlcNAc = biological target: Fuc(a1-2)Gal(b1-4)GlcNAc
How it was run: as §1

[5] = biological target: Fuc(a1-2)Gal(b1-4)GlcNAc(b1-3)Gal(b1-4)GlcNAc(b1-2)Man(a1-3)[Fuc(a1-2)Gal(b1-4)GlcNAc(b1-3)Gal(b1-4)GlcNAc(b1-2)Man(a1-6)]Man(b1-4)GlcNAc(b1-4)GlcNAc
How it was run: as §1

[6] = biological target: Fuc(a1-2)Gal(b1-4)GlcNAc(b1-3)Gal(b1-4)GlcNAc(b1-3)Gal(b1-4)GlcNAc
How it was run: as §1

[7] = biological target: Fuc(a1-2)Gal(b1-4)[Fuc(a1-3)]GlcNAc
How it was run: as §1

[8] = biological target: Fuc(a1-2)Gal(b1-4)[Fuc(a1-3)]GlcNAc(b1-3)GalNAc
How it was run: as §1

[9] = biological target: Fuc(a1-2)[Gal(a1-4)]Gal(b1-4)GlcNAc
How it was run: as §1

[10] = biological target: Fuc(a1-2)[GalNAc(a1-3)]Gal(b1-3)GalNAc(a1-3)[Fuc(a1-2)]Gal(b1-4)GlcNAc
How it was run: as §1

[11] = biological target: Fuc(a1-2)[GalNAc(a1-3)]Gal(b1-3)GalNAc(b1-3)Gal(a1-4)Gal(b1-4)Glc
How it was run: as §1

[12] = biological target: Fuc(a1-2)[GalNAc(a1-3)]Gal(b1-4)GlcNAc(b1-2)Man(a1-3)[Fuc(a1-2)[GalNAc(a1-3)]Gal(b1-4)GlcNAc(b1-2)Man(a1-6)]Man(b1-4)GlcNAc(b1-4)GlcNAc
How it was run: as §1

[13] = biological target: Fuc(a1-2)[GalNAc(a1-3)]Gal(b1-4)GlcNAc(b1-3)[Fuc(a1-2)[GalNAc(a1-3)]Gal(b1-4)GlcNAc(b1-6)]GalNAc
How it was run: as §1

[14] = biological target: Gal(a1-3)Gal(b1-3)GlcNAc(b1-2)Man(a1-3)[Gal(a1-3)Gal(b1-3)GlcNAc(b1-2)Man(a1-6)]Man(b1-4)GlcNAc(b1-4)GlcNAc
How it was run: as §1

[15] = biological target: Gal(a1-3)Gal(b1-4)GlcNAc(b1-2)Man
How it was run: as §1

[16] = biological target: Gal(a1-3)Gal(b1-4)GlcNAc(b1-3)GalNAc
How it was run: as §1

[17] = biological target: Gal(a1-3)[Gal(a1-4)]Gal(b1-4)GlcNAc
How it was run: as §1

[18] = biological target: Gal(b1-3)GalNAc(a1-3)[Fuc(a1-2)]Gal(b1-4)Glc
How it was run: as §1

[19] = biological target: Gal(b1-3)GalNAc(b1-3)Gal(a1-4)Gal(b1-4)Glc
How it was run: as §1

Gal(b1-3)GlcNAc(b1-2)Man = biological target: Gal(b1-3)GlcNAc(b1-2)Man
How it was run: as §1

[20] = biological target: Gal(b1-3)GlcNAc(b1-2)[Gal(b1-3)GlcNAc(b1-6)]Man(a1-6)[Gal(b1-3)GlcNAc(b1-2)Man(a1-3)]Man(b1-4)GlcNAc(b1-4)GlcNAc
How it was run: as §1

[21] = biological target: Gal(b1-3)GlcNAc(b1-6)Gal(b1-4)GlcNAc
How it was run: as §1

[22] = biological target: Gal(b1-3)[Neu5Ac(b2-6)]GalNAc
How it was run: as §1

[23] = biological target: Gal(b1-4)GlcNAc(b1-2)Man(a1-3)Man(b1-4)GlcNAc(b1-4)GlcNAc
How it was run: as §1

[24] = biological target: Gal(b1-4)GlcNAc(b1-2)Man(a1-3)[GlcNAc(b1-2)Man(a1-6)]Man(b1-4)GlcNAc(b1-4)GlcNAc
How it was run: as §1

[25] = biological target: Gal(b1-4)GlcNAc(b1-2)Man(a1-6)[Man(a1-3)]Man(b1-4)GlcNAc(b1-4)GlcNAc
How it was run: as §1

[26] = biological target: Gal(b1-4)GlcNAc(b1-2)[Gal(b1-4)GlcNAc(b1-6)]Man(a1-6)[GlcNAc(b1-4)][Gal(b1-4)GlcNAc(b1-2)Man(a1-3)]Man(b1-4)GlcNAc(b1-4)GlcNAc
How it was run: as §1

[27] = biological target: Gal(b1-4)GlcNAc(b1-3)Gal(b1-4)Glc
How it was run: as §1

[28] = biological target: Gal(b1-4)GlcNAc(b1-3)Gal(b1-4)GlcNAc
How it was run: as §1

B1: SBD-G4S3-Fc (protein)
chain: MASIPSSASVQLDSYNYDGSTFSGKIYVKNIAYSKKVTVVYADGSDNWNNNGNIIAASFSGPISGSNYEYWTFSASVKGIKEFYIKYEVSGKTYYDNNNSANYQVSTGGGGSGGGGSGGGGSEFVPRDCGCKPCICTVPEVSSVFIFPPKPKDVLTITLTPKVTCVVVDISKDDPEVQFSWFVDDVEVHTAQTQPREEQFNSTFRSVSELPIMHQDWLNGKEFKCRVNSAAFPAPIEKTISKTKGRPKAPQVYTIPPPKEQMAKDKVSLTCMITDFFPEDITVEWQWNGQPAENYKNTQPIMDTDGSYFVYSKLNVQKSNWEAGNTFTCSVLHEGLHNHHTEKSLSHSPGAA
With B1 the “glycan array binding signal (z-score)” value [1] was -0.249, the “glycan array binding signal (z-score)” value [2] was -0.478 and the “glycan array binding signal (z-score)” value [3] was -0.371. The “glycan array binding signal (z-score)” value [4] was 0.339, the “glycan array binding signal (z-score)” value (Fuc(a1-2)Gal(b1-4)GlcNAc) was -0.284 and the “glycan array binding signal (z-score)” value [5] was 1.23. For the same binder, the “glycan array binding signal (z-score)” value [6] was -0.034, the “glycan array binding signal (z-score)” value [7] was 0.134 and the “glycan array binding signal (z-score)” value [8] was 0.32. For the same binder, the “glycan array binding signal (z-score)” value [9] was -0.203, the “glycan array binding signal (z-score)” value [10] was 5.6 and the “glycan array binding signal (z-score)” value [11] was 0.07. The “glycan array binding signal (z-score)” value [12] was 0.007, the “glycan array binding signal (z-score)” value [13] was -0.2 and the “glycan array binding signal (z-score)” value [14] was 1.16. The “glycan array binding signal (z-score)” value [15] was -0.234, the “glycan array binding signal (z-score)” value [16] was 0.357 and the “glycan array binding signal (z-score)” value [17] was 1.33. For the same binder, the “glycan array binding signal (z-score)” value [18] was -0.267, the “glycan array binding signal (z-score)” value [19] was 0.103 and the “glycan array binding signal (z-score)” value (Gal(b1-3)GlcNAc(b1-2)Man) was -0.388. For the same binder, the “glycan array binding signal (z-score)” value [20] was -0.089, the “glycan array binding signal (z-score)” value [21] was -0.401 and the “glycan array binding signal (z-score)” value [22] was -0.146. For the same binder, the “glycan array binding signal (z-score)” value [23] was 0.225, the “glycan array binding signal (z-score)” value [24] was -0.37 and the “glycan array binding signal (z-score)” value [25] was 0.054. The “glycan array binding signal (z-score)” value [26] was 0.227, the “glycan array binding signal (z-score)” value [27] was -0.301 and the “glycan array binding signal (z-score)” value [28] was -0.054.

— the supplement of paper PMC8728848
